# Records with an inconclusive call do not appear. The source made the active and inactive calls. How the source made its calls, unless noted: active means hit-call score of the fitted dose curve at least 0.9, where 1 is the maximum; inconclusive means response in the unintended direction; inactive means score below 0.9.
# What was measured:
# [1] = TOX21_PR_BLA_Followup_Antagonist_viability: Viability Assessment in the Tox21 HEK293 Progesterone Receptor (PR) Antagonism Beta-lactamase Follow-Up Assay (AID 2283936);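 further: cells exposed to compound with R5020 agonist for 16 h; hits lower the luminescence signal meaning cytotoxicity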
# Method in brief: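 PR-UAS-bla HEK293T cells in medium with 2% charcoal-stripped FBS were treated with compounds plus R5020 for 16 hr at 37C. After the beta-lactamase read, CellTiter-Glo was added to the same wells and luminescence read after 30 min at room temperature.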
# [2] = TOX21_PR_LUC_Followup_Antagonist_viability: Viability Assessment in the Tox21 HEK293 Progesterone Receptor (PR) Antagonism Luciferase Follow-Up Assay (AID 2283940)
# Method in brief: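 Loss of CellTiter-Glo ATP signal indicates cytotoxicity in HEK293-PR-A-luc cells grown in 10% charcoal-stripped FBS medium, seeded 3,000 per well and incubated 16 h with compound at 37C.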
# [3] = TOX21_PR_LUC_Followup_Agonist_viability: Viability Assessment in the Tox21 HEK293 Progesterone Receptor (PR) Agonism Luciferase Follow-Up Assay (AID 2283941);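 further: loss of signal means cytotoxicity so actives lower viability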
# Method in brief: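 Seeding: HEK293-PR-A-luc, 3,000 cells/well, 5 h at 37C. Treatment: compound in DMSO, 16 h, 37C. Read: CellTiter-Glo ATP luminescence, signal loss taken as lower viability.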
# [4] = biological target: human Acetylcholinesterase (AChE), ACHE (gene 43) (UniProt P22303); experiment: NVS_ENZ_hAChE: NovaScreen (NVS) Enzymatic Assay for human Acetylcholinesterase (AChE) (AID 2283129)
# human Acetylcholinesterase (AChE), ACHE (gene 43), sequence (P22303 whole entry, looked up): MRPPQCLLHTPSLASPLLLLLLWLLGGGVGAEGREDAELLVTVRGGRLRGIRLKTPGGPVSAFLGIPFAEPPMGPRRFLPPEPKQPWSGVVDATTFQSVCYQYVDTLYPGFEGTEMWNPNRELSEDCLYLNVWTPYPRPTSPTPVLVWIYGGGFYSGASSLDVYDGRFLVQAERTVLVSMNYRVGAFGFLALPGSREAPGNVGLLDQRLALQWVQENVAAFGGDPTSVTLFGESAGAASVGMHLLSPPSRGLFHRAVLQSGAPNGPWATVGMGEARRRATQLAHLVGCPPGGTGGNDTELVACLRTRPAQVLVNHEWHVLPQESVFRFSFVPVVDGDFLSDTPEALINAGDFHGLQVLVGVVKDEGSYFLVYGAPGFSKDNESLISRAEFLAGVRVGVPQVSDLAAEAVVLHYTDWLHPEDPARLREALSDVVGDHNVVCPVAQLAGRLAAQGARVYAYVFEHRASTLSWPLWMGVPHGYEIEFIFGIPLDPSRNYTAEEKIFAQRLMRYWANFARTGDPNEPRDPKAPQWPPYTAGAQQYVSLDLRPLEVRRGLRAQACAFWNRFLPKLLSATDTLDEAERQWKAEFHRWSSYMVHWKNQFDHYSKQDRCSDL
# Method in brief: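 Actives from a duplicate single-point screen (25 uM) were followed up in concentration series. Enzyme activity read by absorbance (colorimetric) 0.33 hour after dosing, cell-free, normalized to DMSO, with loss of signal scored.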
# [5] = biological target: human Ephrin type-A Receptor 2 (EphA2), EPHA2 (gene 1969) (UniProt P29317); experiment: NVS_ENZ_hEphA2: NovaScreen (NVS) Enzymatic Assay for human Ephrin type-A Receptor 2 (EphA2) (AID 2283155)
# human Ephrin type-A Receptor 2 (EphA2), EPHA2 (gene 1969), sequence (P29317 whole entry, looked up): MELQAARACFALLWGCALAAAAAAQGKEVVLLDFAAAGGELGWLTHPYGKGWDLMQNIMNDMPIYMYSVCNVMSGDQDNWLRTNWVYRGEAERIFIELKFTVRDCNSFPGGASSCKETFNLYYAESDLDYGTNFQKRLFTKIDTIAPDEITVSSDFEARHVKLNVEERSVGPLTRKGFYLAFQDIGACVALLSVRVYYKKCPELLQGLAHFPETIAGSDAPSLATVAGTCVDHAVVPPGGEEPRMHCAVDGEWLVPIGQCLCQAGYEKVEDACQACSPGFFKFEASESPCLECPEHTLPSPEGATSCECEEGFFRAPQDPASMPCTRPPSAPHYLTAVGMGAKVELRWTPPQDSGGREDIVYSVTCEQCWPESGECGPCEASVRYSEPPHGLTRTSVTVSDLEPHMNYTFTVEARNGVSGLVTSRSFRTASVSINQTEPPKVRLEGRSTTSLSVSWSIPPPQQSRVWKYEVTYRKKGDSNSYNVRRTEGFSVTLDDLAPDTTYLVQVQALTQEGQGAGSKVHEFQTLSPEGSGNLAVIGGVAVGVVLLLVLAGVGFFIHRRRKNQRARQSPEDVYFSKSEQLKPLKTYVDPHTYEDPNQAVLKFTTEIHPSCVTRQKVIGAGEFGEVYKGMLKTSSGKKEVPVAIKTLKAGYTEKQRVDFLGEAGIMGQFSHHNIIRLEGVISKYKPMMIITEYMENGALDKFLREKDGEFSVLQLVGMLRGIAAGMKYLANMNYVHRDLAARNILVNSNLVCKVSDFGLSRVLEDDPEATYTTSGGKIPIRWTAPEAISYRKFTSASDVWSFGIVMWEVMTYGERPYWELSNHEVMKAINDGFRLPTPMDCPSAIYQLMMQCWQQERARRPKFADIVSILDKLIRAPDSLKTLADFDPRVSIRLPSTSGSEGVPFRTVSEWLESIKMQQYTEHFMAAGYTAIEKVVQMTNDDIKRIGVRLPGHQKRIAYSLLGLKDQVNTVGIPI
# Method in brief: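 Enzyme activity of recombinant EphA2 read by fluorescence after mobility-shift separation, 1 h after dosing. Chemicals first tested at 25 uM (duplicate); those passing threshold run as concentration series, top 50 uM, single replicate, relative to DMSO.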
# [6] = biological target: human Mitogen-Activated Protein Kinase 1 (MAPK 1), MAPK1 (gene 5594) (UniProt P28482); experiment: NVS_ENZ_hMAPK1: NovaScreen (NVS) Enzymatic Assay for human Mitogen-Activated Protein Kinase 1 (MAPK 1) (AID 2283175)
# human Mitogen-Activated Protein Kinase 1 (MAPK 1), MAPK1 (gene 5594), sequence (P28482 whole entry, looked up): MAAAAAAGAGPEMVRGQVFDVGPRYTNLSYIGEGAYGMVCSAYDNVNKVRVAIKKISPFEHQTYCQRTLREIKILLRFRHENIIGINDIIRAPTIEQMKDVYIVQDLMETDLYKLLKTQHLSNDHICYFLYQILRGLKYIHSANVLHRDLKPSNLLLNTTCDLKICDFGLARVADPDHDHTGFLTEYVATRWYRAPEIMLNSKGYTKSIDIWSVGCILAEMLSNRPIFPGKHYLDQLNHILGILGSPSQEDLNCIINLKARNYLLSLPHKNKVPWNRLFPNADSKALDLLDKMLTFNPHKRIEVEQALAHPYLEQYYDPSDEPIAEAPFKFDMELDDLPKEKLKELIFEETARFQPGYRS
# Method in brief: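 Cell-free recombinant human MAPK1 enzymatic assay, fluorescence/electrophoretic mobility shift read at 1 h; loss of signal vs DMSO. Primary screen in duplicate at 25 uM; actives (e.g. ≥30% inhibition) run as concentration-response up to 50 uM.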
# [7] = biological target: human CYP2C8, CYP2C8 (gene 1558) (UniProt P10632); experiment: NVS_ADME_hCYP2C8: NovaScreen (NVS) CYP450-related Enzyme Activity (ADME) Assay for human CYP2C8 (AID 2283104; active means hit-call score of the fitted dose curve at least 0.9, where 1 is the maximum; inactive means score below 0.9)
# human CYP2C8, CYP2C8 (gene 1558), sequence (P10632 whole entry, looked up): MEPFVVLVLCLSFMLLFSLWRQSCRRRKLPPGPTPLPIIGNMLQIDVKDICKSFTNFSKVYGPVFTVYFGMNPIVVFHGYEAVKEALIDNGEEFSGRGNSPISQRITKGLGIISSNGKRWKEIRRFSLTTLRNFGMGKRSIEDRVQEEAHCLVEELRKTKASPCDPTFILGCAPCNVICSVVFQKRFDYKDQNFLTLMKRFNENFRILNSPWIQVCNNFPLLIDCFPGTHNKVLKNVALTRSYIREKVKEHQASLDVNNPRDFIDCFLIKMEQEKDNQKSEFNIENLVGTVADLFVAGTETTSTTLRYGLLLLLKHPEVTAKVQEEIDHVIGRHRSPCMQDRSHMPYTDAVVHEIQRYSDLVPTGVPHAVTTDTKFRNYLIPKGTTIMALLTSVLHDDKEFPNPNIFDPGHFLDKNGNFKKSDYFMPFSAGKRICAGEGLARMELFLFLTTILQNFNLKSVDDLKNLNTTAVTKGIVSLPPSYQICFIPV
# Procedure: NVS_ADME_hCYP2C8 is a biochemical, single-readout assay that uses extracted gene-proteins in a cell-free assay. Measurements were taken 0.5 hour after chemical dosing in a 96-well plate.NVS_ADME_hCYP2C8 is one of one assay component(s) measured or calculated from the NVS_ADME_hCYP2C8 assay. It is designed to make measurements of enzyme activity, a form of enzyme reporter, as detected with fluorescence intensity signals by Fluorescence technology.Data from the assay component NVS_ADME_hCYP2C8 was analyzed into 1 assay endpoint. This assay endpoint, NVS_ADME_hCYP2C8, was analyzed in the positive analysis fitting direction relative to Acetonitrile as the negative control and baseline of activity. Using a type of enzyme reporter, loss-of-signal activity can be used to understand changes in the enzymatic activity as they relate to the gene CYP2C8. Furthermore, this assay endpoint can be referred to as a primary readout, because this assay has produced multiple assay endpoints where this one serves a enzymatic activity function. To generalize the intended target to other relatable targets, this assay endpoint is annotated to the cyp intended target family, where the subfamily is xenobiotic metabolism.
# Binding assays used specific radioligands (tritiated, iodinated) with non-radioactive competitive displacement ligands in agonist or antagonist protocols (as indicated) and various reference compounds and inhibitors to titrate specific binding to receptors and transporters. Most enzyme assays (CYPs, kinases, phosphatases, proteases, HDACs) used recombinant protein and specific substrates (fluorescence mostly, some colorimetric and radioactive) and inhibitors, followed by a biochemical separation of substrate and product. All assays for the biochemical HTS were initially run in duplicate at a single concentration (10 uM for CYP450 assays and 25 uM for all others). […]
# [8] = biological target: rat Adenylate Cyclase, Forskolin Stimulated, Adcy5 (gene 64532) (UniProt Q04400); experiment: NVS_ENZ_rACFSKBinding: NovaScreen (NVS) Enzymatic Assay for rat Adenylate Cyclase, Forskolin Stimulated (AID 2283232)
# rat Adenylate Cyclase, Forskolin Stimulated, Adcy5 (gene 64532), sequence (Q04400 whole entry, looked up): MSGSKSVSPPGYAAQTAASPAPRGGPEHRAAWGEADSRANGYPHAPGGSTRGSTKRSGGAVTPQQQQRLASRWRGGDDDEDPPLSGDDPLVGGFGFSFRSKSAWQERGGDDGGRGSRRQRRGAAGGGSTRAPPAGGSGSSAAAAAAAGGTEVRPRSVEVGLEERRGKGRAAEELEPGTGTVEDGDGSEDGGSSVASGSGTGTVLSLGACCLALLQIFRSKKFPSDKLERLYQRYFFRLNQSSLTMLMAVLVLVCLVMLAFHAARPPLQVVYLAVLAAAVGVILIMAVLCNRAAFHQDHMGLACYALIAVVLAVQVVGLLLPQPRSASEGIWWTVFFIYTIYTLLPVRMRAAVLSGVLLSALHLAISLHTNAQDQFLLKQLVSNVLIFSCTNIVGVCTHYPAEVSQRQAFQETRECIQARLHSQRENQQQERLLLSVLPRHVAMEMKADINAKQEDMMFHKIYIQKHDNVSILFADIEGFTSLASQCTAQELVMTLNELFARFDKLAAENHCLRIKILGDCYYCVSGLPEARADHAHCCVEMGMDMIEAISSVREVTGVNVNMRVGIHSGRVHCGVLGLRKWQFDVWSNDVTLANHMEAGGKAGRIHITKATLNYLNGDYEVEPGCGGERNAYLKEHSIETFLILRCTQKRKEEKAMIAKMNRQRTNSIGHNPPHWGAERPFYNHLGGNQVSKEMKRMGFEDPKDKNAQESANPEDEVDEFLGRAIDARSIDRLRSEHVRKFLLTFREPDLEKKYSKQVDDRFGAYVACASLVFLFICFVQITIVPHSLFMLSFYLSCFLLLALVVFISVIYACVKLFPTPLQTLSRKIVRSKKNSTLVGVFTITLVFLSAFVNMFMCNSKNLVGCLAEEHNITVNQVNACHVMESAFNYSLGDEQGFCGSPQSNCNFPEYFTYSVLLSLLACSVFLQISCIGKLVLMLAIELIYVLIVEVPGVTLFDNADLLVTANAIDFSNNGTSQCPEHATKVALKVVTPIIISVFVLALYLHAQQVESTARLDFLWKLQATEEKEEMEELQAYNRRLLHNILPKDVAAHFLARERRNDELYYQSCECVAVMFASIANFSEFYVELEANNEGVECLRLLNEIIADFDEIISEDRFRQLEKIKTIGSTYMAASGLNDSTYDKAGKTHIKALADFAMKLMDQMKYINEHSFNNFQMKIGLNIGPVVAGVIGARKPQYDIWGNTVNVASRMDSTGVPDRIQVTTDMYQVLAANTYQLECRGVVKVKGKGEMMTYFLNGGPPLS
# Method in brief: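 Chemicals were first tested at 25 uM in duplicate, then hits run as concentration series with top concentration 50 uM. Enzyme source was rat forebrain membranes; radiometric filter read-out after 1 h, referenced to DMSO.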
# [9] = biological target: Voltage-dependent N-type calcium channel subunit alpha-1B (Rattus norvegicus) (UniProt Q02294); experiment: NVS_IC_rCaChN: NovaScreen (NVS) Ion Channel Assay for rat Calcium Channel, Type N (CaChN) (AID 2283317)
structure (smiles),measurement,setting,value
CC(=O)c1cc2c(cc1C)C(C)(C)C(C)CC2(C)C (centres undefined),outcome,[1],inactive
same,outcome,[2],inactive
same,outcome,[3],inactive
CSc1ccc(Oc2ccc(S(N)(=O)=O)cc2CN(C)C)cc1C,outcome,[4],inactive
CC(C)(c1ccc(O)cc1)c1ccc(O)cc1,outcome,[5],inactive
same,outcome,[6],inactive
N#CSCSc1nc2ccccc2s1,AC50,[7],4.46 µM (active)
same,AC50,[8],25 µM (active)
O=C(O)Cn1c(=O)n(Cc2ccc(Br)cc2F)c(=O)c2ccc(Cl)cc21,outcome,[9],inactive
